Results taken from PubChem BioAssay AID1159580 (chemical genetic matrix, 2015).
Out of some 5,500 compounds screened, about 2,000 (36%) were called active. Not shown: some 18% with an inconclusive outcome. Rule as the data show it: active = normalized growth mostly below about 0.91 (no sharp cut-off); inconclusive = no clear call, values can overlap the other calls; inactive = mostly above about 0.92. The list shows a part of the results.

Assay: chemical genetic growth profiling, strain panel (AID 1159580);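 also: tested at 20 µM; growth read once vehicle control cultures reached saturation at 30 °C; 1 = growth at the plate median or of vehicle wells; lower values mean less growth of the strain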
Details: growth OD

Measured: normalized growth

O=C(O)CSCCOc1ccccc1
inactive: S. cerevisiae deletion strains, locus YAL013W, strain DEP1, hits give low values 1.01 | S. cerevisiae deletion strains, locus YBR229C, strain ROT2, hits give low values 1.01 | S. cerevisiae deletion strains, locus YCL061C, strain MRC1, hits give low values 1 | S. cerevisiae deletion strains, locus YDL101C, strain DUN1, hits give low values 0.997 | S. cerevisiae deletion strains, locus YDL134C, strain PPH21, hits give low values 1.03 | S. cerevisiae deletion strains, locus YDR150W, strain NUM1, hits give low values 0.932 | S. cerevisiae deletion strains, locus YEL061C, strain CIN8, hits give low values 1.01 | S. cerevisiae deletion strains, locus YGR078C, strain PAC10, hits give low values 1 | S. cerevisiae deletion strains, locus YHR030C, strain SLT2, hits give low values 1.07 | S. cerevisiae deletion strains, locus YHR087W, strain rtc3, hits give low values 0.998 | S. cerevisiae deletion strains, locus YJR043C, strain POL32, hits give low values 1.01 | S. cerevisiae deletion strains, locus YJR075W, strain HOC1, hits give low values 1.02 | S. cerevisiae deletion strains, locus YKL190W, strain CNB1, hits give low values 1.01 | S. cerevisiae deletion strains, locus YLR039C, strain RIC1, hits give low values 1.04 | S. cerevisiae deletion strains, locus YLR058C, strain SHM2 (second series), hits give low values 1.01 | S. cerevisiae deletion strains, locus YLR085C, strain ARP6, hits give low values 0.997 | S. cerevisiae deletion strains, locus YLR262C, strain YPT6, hits give low values 1.05 | S. cerevisiae deletion strains, locus YML094W, strain GIM5, hits give low values 1.01 | S. cerevisiae deletion strains, locus YMR219W, strain ESC1, hits give low values 1 | S. cerevisiae deletion strains, locus YMR263W, strain SAP30, hits give low values 1.01 | S. cerevisiae deletion strains, locus YMR307W, strain GAS1, hits give low values 1.05 | S. cerevisiae deletion strains, locus YNL153C, strain GIM3, hits give low values 1 | S. cerevisiae deletion strains, locus YNL298W, strain CLA4 (second series), hits give low values 1.02 | S. cerevisiae deletion strains, locus YNL322C, strain KRE1, hits give low values 0.997 | S. cerevisiae deletion strains, locus YNR030W, strain Alg12, hits give low values 1.02 | S. cerevisiae deletion strains, locus YPL055C, strain LGE1, hits give low values 1.09 | S. cerevisiae deletion strains, locus YPL241C, strain CIN2, hits give low values 0.994 | S. cerevisiae deletion strains, locus YPR135W, strain CTF4, hits give low values 1.17 | S. cerevisiae strains, strain wild type, hits give low values 1.02
